About 83,000 compounds went through this panel and 20% of them were active in at least one assay; those are over-represented in the sample as a whole.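 96-well plates, one dose, 48 hours. Percent growth reported; active if below 10.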 Unmarked numbers belong to inactive results. Activity calls are given as the source filed them.
Key:
Assay in all cases: NCI-60 one-dose screen, 48 h (100 = growth as untreated, 0 = no growth, -100 = all killed)
Settings in all cases: 10 µM
[1] = tested on: HT29 colon
[2] = tested on: SNB-75 CNS
[3] = tested on: SNB-19 CNS
[4] = tested on: U251 CNS
[5] = tested on: PC-3 prostate
[6] = tested on: SK-MEL-5 melanoma
[7] = tested on: UACC-62 melanoma
[8] = tested on: LOX IMVI melanoma
[9] = tested on: SK-MEL-28 melanoma

Structure (SMILES)	growth [1]	growth [2]	growth [3] [%]	growth [4]	growth [5]	growth [6]	growth [7]	growth [8]	growth [9]
COc1ccc(-c2nn(-c3cccc(NC(=O)c4ccc(Cl)c(Cl)c4)c3)cc2-c2ccncc2)cc1Cl	78.2%	74.8%	87.1	64%	48.6%	78.8%	83.7%	91.2%	75.3%
COc1ccc(/C(=C2/O[C@@H]([C@H]3COC(C)(C)O3)[C@H]3OC(C)(C)O[C@@H]23)c2cc(OC)c(OC)c(OC)c2)cc1O	113%	24.3%	27.6	61.2%	29.4%	61.8%	82.9%	47.6%	
COc1ccc(C2=NN(C(=O)c3ccc(S(C)(=O)=O)cc3)C(c3ccc(OC)c(OC)c3)C2)c(OC)c1 (configuration not stated)	103%	94%	99.1	106%	90.9%	90%	95.2%	103%	112%
FC(F)(F)c1ccc(-c2cnc(-n3cc(COCCN4CCCCC4)nn3)nc2NC2CCCCCC2)cc1	-73.1% (active)	11.5%	84.2	-74.5% (active)	7.37% (active)	-91% (active)	-79.2% (active)	-55.8% (active)	-90.5% (active)
O=C1CC[C@@H]2CCCC[C@@H]2C1	107%	95.2%	102	108%	85.3%	110%	94.6%	101%	112%
CCOC(=O)C(NC(=O)C(Cl)Cl)C(O)c1ccccc1 (configuration not stated)	107%	91.3%	101	101%	-0.104% (active)	91.4%	94.2%	99.9%	144%
FC(F)(F)c1ccc(-c2cnc(Cl)nc2N2CCC3(CC2)OCCO3)cc1	96.9%	93.8%	102	85.3%	87.2%	93.8%	96.8%	90.4%	102%
O=C1OCC2=C1C(c1cccc(Cl)c1)c1cc3c(cc1N2CCO)OCCO3 (configuration not stated)	2.11% (active)	29.2%	37.4	0.324% (active)	21.3%	-8.57% (active)	27.9%	22.2%	57.7%
COc1ccc2c(c1)N(CCO)C1=C(C(=O)OC1)C2c1ccc(OC)c(OC)c1 (configuration not stated)	9.84% (active)	16.2%	53.2	34.5%	38%	16.9%	27.3%	38.2%	61.6%
COc1ccc(-c2nn(-c3cccc(NC(=O)Nc4ccccc4)c3)cc2-c2ccncc2)cc1Cl	-69.6% (active)	27.5%	83.5	-35.8% (active)	8.81% (active)	42.1%	46.4%	29%	11.3%
Cc1ncc(-c2ccoc2)c(NC2CCCCCC2)n1	99.4%	97%	105	93.5%	105%	99.6%	104%	96.9%	128%
S=C1SCC(c2ccccc2)S1 (configuration not stated)	103%	92.2%	97.8	95.5%	99.7%	103%	100%	103%	103%
COc1ccc(-c2nn(-c3cccc(NC(=O)Nc4cccc(C(F)(F)F)c4)c3)cc2-c2ccncc2)cc1Cl	2.94% (active)	21.5%	37.1	-25.2% (active)	3.59% (active)	2.68% (active)	-21.5% (active)	22.6%	15.6%
O=[N+]([O-])c1ccc(Oc2cccnc2)c([N+](=O)[O-])c1	-4.49% (active)	87.7%	106	85.7%	83.1%	79.1%	84.5%	24.1%	97.6%
COc1cc(/C=N/NC(=O)c2ccccc2Nc2cccc(C(F)(F)F)c2)cc(OC)c1OC	8.62% (active)	4.15% (active)	61.4	-32.1% (active)	-35.3% (active)	29.2%	10.3%	11.9%	39.3%
O=C1OCC2=C1C(c1cccc(Cl)c1)c1cc3c(cc1N2CCO)CCC3 (configuration not stated)	-9.18% (active)	40.5%	29.8	3.51% (active)	20.4%	-8.14% (active)	26.6%	12.6%	59.2%
Cc1ccc(S(=O)(=O)Oc2ccc3c4c(c(=O)oc3c2)CCCCC4)cc1	6.29% (active)	76.2%	86.8	38.7%	33.5%	20.5%	56.5%	62.8%	79.5%
O=[N+]([O-])c1cccc(-c2ncc(-c3ccc(Cl)cc3Cl)[nH]2)c1	-65.2% (active)	90.6%	96.7	-100% (active)	-82.6% (active)	94.7%	63.4%	-100% (active)	92.8%
COc1ccc2c(c1)N(CCO)C1=C(C(=O)OC1)C2c1ccccc1 (configuration not stated)	1.72% (active)	14.6%	41.1	20.9%	27.1%	9.35% (active)	20.1%	43.3%	53.7%
O=C(CC(NC(=O)OCc1ccccc1)C(=O)OCc1ccccc1)OCc1ccccc1 (configuration not stated)	98.6%	113%	109	90.4%	93.8%	94.1%	97.2%	101%	108%
CN(C)c1ccc(/C=C/C=N/NC(=O)c2cc(O)c(O)c(O)c2)cc1	111%	81.3%	79.9	59.7%	85.8%	92.9%	107%	91.4%	108%
COc1ccc(-c2nn(-c3cccc(NC(=O)Nc4cc(C(F)(F)F)cc(C(F)(F)F)c4)c3)cc2-c2ccncc2)cc1Cl	-17.4% (active)	6.77% (active)	30.2	-75.5% (active)	-14.7% (active)	-37.6% (active)	7.55% (active)	12.9%	-5.48% (active)
COc1ccc(-c2nn(-c3cccc(NC(=O)c4cc(C(F)(F)F)cc(C(F)(F)F)c4)c3)cc2-c2ccncc2)cc1Cl	61%	60.9%	90.8	54.7%	40.7%	62.9%	73.6%	80.3%	67.3%
O=C1OCC2=C1C(c1ccc(Cl)c(Cl)c1)c1cc3c(cc1N2CCO)OCCO3 (configuration not stated)	2.95% (active)	30.3%	33.1	18.2%	19.1%	29.9%	22.5%	44.3%	53%
CN(C)CCN1C(=O)c2cccc3c(-c4ccc5ncn(C6CCCCC6)c5c4)ccc(c23)C1=O	7.45% (active)	40.1%	23.3	12.6%	22%	21.4%	24.6%	13.8%	47.2%
CCN1CCCC1CNC(=O)c1ncc(-c2ccc(C(F)(F)F)cc2)c(NC2CCCCCC2)n1 (configuration not stated)	11.7%	74.3%	85.2	52.7%	58.4%	45.2%	78.3%	87.1%	81.5%
O=C(Nc1cccc(-n2cc(-c3ccncc3)c(-c3ccc(O)c(Cl)c3)n2)c1)c1ccc(Cl)c(Cl)c1	69.8%	38.5%	72.8	11%	37.9%	48.1%	51.1%	53%	47.6%
